This note sets out measurements from PubChem BioAssay (EPA / NIEHS).

Read-out in assay [1]: Interleukin-1 alpha (IL1a), IL1A (gene 3552)
As to the kind of experiment: BSK_LPS_IL1a: BioMAP Diversity Plus: LPS Assay for Interleukin-1 alpha (IL1a) Biomarker Activity (AID 2283080). The note with it: primary human HUVEC with PBMC; actives raise or lower the signal. In a few lines:
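Measured: IL-1 alpha via ELISA at 24 h in LPS-activated human umbilical vein endothelium–PBMC co-culture. Baseline: DMSO, bidirectional fitting.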

Read-out in assay [2]: Monocyte Chemoattractant Protein-1 (MCP1), CCL2 (gene 6347)
Kind of assay: BSK_LPS_MCP1: BioMAP Diversity Plus: LPS Assay for Monocyte Chemoattractant Protein-1 (MCP1) Biomarker Activity (AID 2283081).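 Further: secreted MCP-1 protein quantified by ELISA in culture supernatant.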 As to conditions: primary human HUVEC with PBMC; actives raise or lower the signal. The procedure, abridged: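 LPS-stimulated HUVEC/PBMC co-culture; chemical, 24 h; MCP-1 by ELISA; bidirectional fit vs DMSO; cytotoxicity via SRB (0.1% stain, 10% TCA fix, 560 nm) in parallel wells.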

Assay [3] can be described thus: BSK_LPS_PGE2: BioMAP Diversity Plus: LPS Assay for Prostaglandin E2 (PGE2) Biomarker Activity (AID 2283082).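 On AC50: secreted prostaglandin E2 measured by ELISA in LPS-stimulated co-culture.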 As to conditions: primary human HUVEC with PBMC; actives raise or lower the signal. The procedure, abridged: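 ELISA read-out of PGE2 from human umbilical vein endothelial cells co-cultured with peripheral blood mononuclear cells under LPS, 24 h post-dose. Gain or loss of signal scored relative to DMSO baseline.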

Read-out in assay [4]: Macrophage colony-stimulating factor (MCSF), CSF1 (gene 1435)
As to the kind of experiment: BSK_LPS_MCSF: BioMAP Diversity Plus: LPS Assay for Macrophage colony-stimulating factor (MCSF) Biomarker Activity (AID 2283083). As to conditions: primary human HUVEC with PBMC; actives raise or lower the signal. The procedure, abridged:
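Compound is added to a human vascular primary co-culture of umbilical vein endothelium and blood mononuclear cells. After 24 h, M-CSF is quantified by ELISA. Signal changes are fitted in both directions against DMSO.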

Read-out in assay [5]: Tissue Factor, F3 (gene 2152)
As to the kind of experiment: BSK_LPS_TissueFactor: BioMAP Diversity Plus: LPS Assay for Tissue Factor Biomarker Activity (AID 2283084). The note with it: primary human HUVEC with PBMC; actives raise or lower the signal. The procedure, abridged:
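In this co-culture system of umbilical vein endothelium with PBMC, stimulated with LPS, cell-surface CD142 is detected by ELISA at 24 h. Endpoint values derive from bidirectional fitting, DMSO serving as baseline.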

Read-out in assay [6]: Tumor necrosis factor (Homo sapiens) (UniProt P01375)
Kind of assay: BSK_LPS_TNFa: BioMAP Diversity Plus: LPS Assay for Tumour Necrosis Factor alpha (TNFa) Biomarker Activity (AID 2283085).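 On AC50: TNFa protein level quantified by ELISA in the co-culture.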 The note with it: primary human HUVEC with PBMC; actives raise or lower the signal. In a few lines:
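HUVEC/PBMC co-culture, LPS-stimulated; 24 h post-dose; TNFa by ELISA; gain or loss of signal fitted bidirectionally vs DMSO baseline.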

Read-out in assay [7]: Vascular cell adhesion molecule 1 (VCAM1), VCAM1 (gene 7412)
As to the kind of experiment: BSK_LPS_VCAM1: BioMAP Diversity Plus: LPS Assay for Vascular cell adhesion molecule 1 (VCAM1) Biomarker Activity (AID 2283086). As to conditions: primary human HUVEC with PBMC; actives raise or lower the signal. The procedure, abridged:
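ELISA read-out of VCAM-1 at 24 h post-dosing in an LPS-driven HUVEC/PBMC primary human co-culture; gain or loss of signal fitted bidirectionally against DMSO baseline. Cytotoxicity tracked in parallel cultures by SRB total-protein staining.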

Read-out in assay [8]: CD38, CD38 (gene 952)
As to the kind of experiment: BSK_SAg_CD38: BioMAP Diversity Plus: SAg Assay for CD38 Biomarker Activity (AID 2283087). As to conditions: primary human HUVEC with PBMC; actives raise or lower the signal. The procedure, abridged: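 Measures CD38 on a human endothelial/PBMC co-culture driven by SEB and TSST-1, 24 h after compound exposure, using ELISA with fluorescence detection; DMSO defines baseline for bidirectional curve fitting.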

Read-out in assay [9]: CD40, CD40 (gene 958)
As to the kind of experiment: BSK_SAg_CD40: BioMAP Diversity Plus: SAg Assay for CD40 Biomarker Activity (AID 2283088). As to conditions: primary human HUVEC with PBMC; actives raise or lower the signal. In a few lines:
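Fluorescence ELISA read-out of CD40 from umbilical vein endothelium plus peripheral blood mononuclear cells, sampled 24 h after dosing. Values come from bidirectional curve fitting with DMSO as baseline.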

Read-out in assay [10]: CD69, CD69 (gene 969)
Kind of assay: BSK_SAg_CD69: BioMAP Diversity Plus: SAg Assay for CD69 Biomarker Activity (AID 2283089).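 Further: cell surface CD69 protein quantified by ELISA with fluorescence detection.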 The note with it: primary human HUVEC with PBMC; actives raise or lower the signal. The procedure, abridged:
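HUVEC co-cultured with PBMC were dosed with chemical, and CD69 was measured by ELISA with fluorescence read-out 24 h later. Bidirectional curve fitting used DMSO as negative control and activity baseline.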

Read-out in assay [11]: Monocyte Chemoattractant Protein-1 (MCP1), CCL2 (gene 6347)
Kind of assay: BSK_SAg_MCP1: BioMAP Diversity Plus: SAg Assay for Monocyte Chemoattractant Protein-1 (MCP1) Biomarker Activity (AID 2283090). The note with it: primary human HUVEC with PBMC; actives raise or lower the signal. The procedure, abridged:
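Values derive from bidirectional fitting of ELISA-measured MCP1 against DMSO controls. Readings were taken 24 h after dosing human vascular endothelial cells co-cultured with peripheral blood mononuclear cells under superantigen stimulation.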

Read-out in assay [12]: E-selectin (Homo sapiens) (UniProt P16581)
As to the kind of experiment: BSK_SAg_Eselectin: BioMAP Diversity Plus: SAg Assay for Eselectin Biomarker Activity (AID 2283091). The note with it: primary human HUVEC with PBMC; actives raise or lower the signal. In a few lines: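 Primary human endothelial cells and peripheral blood mononuclear cells were co-cultured and exposed to chemical for 24 hours. E-selectin levels were then quantified by ELISA, with bidirectional curve fitting normalised to DMSO controls.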

Read-out in assay [13]: Monokine induced gamma interferon (MIG), CXCL9 (gene 4283)
As to the kind of experiment: BSK_SAg_MIG: BioMAP Diversity Plus: SAg Assay for Monokine induced gamma interferon (MIG) Biomarker Activity (AID 2283092). The note with it: primary human HUVEC with PBMC; actives raise or lower the signal. The procedure, abridged: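 HUVEC plus human PBMC co-culture, chemicals dosed and MIG (CXCL9) quantified by ELISA at 24 h. Bidirectional curve fitting against DMSO as negative control and baseline, so both gain and loss of signal count as activity.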

A short description of assay [14]: BSK_SAg_PBMCCytotoxicity: PBMC Cytotoxicity Assessment in the BioMAP Diversity Plus: SAg Assay (AID 2283093).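 Further: PBMC superantigen activated with SEB plus TSST-1 one hour after compound addition; fitted both ways against DMSO so a hit may be loss or gain of signal.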 As to conditions: primary human HUVEC with PBMC. The procedure, abridged:
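PBMC viability by Alamar Blue reduction, fluorescence read at 546/580 nm after 6 h dye exposure. Cells were dosed 1 h before SEB plus TSST-1 activation (20 ng/mL final each), then held 90 h; endothelial/PBMC human co-culture.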

Read-out in assay [15]: Interleukin-8 (IL8), CXCL8 (gene 3576)
Kind of assay: BSK_SAg_IL8: BioMAP Diversity Plus: SAg Assay for Interleukin-8 (IL8) Biomarker Activity (AID 2283094). As to conditions: primary human HUVEC with PBMC; actives raise or lower the signal. In a few lines:
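HUVEC/PBMC co-culture, 24 h post-dose; IL-8 by ELISA. Gain or loss of signal fitted bidirectionally vs DMSO baseline.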

A short description of assay [16]: BSK_SAg_Proliferation: Cell Proliferation Assessment in the BioMAP Diversity Plus: SAg Assay (AID 2283095).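 Further: relative cell number as total protein by SRB absorbance in sub-confluent culture.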 As to conditions: primary human HUVEC with PBMC. The procedure, abridged:
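HUVEC/PBMC co-culture, 96-well. TCA-fixed (10%), 0.1% SRB stain, A560 at 96 h. Protein content used as viability readout; bidirectional fitting vs DMSO control.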

Assay [17] can be described thus: BSK_SAg_SRB: Viability Assessment in the BioMAP Diversity Plus: SAg Assay (AID 2283096).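 Further: cells read one day after compound addition; hits may be either gain or loss of signal compared with DMSO.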 As to conditions: primary human HUVEC with PBMC. The procedure, abridged: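 Compounds were added to a human vascular co-culture of umbilical vein endothelium and PBMC. After 24 h, parallel cultures were fixed with 10% TCA, stained with 0.1% sulforhodamine B and read at 560 nm. Gain or loss of signal was fitted relative to DMSO.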

Assay [18] concerns the target human CYP19A1, CYP19A1 (gene 1588) (UniProt P11511). Kind of assay: NVS_ADME_hCYP19A1: NovaScreen (NVS) CYP450-related Enzyme Activity (ADME) Assay for human CYP19A1 (AID 2283098; active means hit-call score of the fitted dose curve at least 0.9, where 1 is the maximum). In a few lines: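 Fluorescence intensity read-out; activity taken as signal loss relative to acetonitrile vehicle. Extracted enzyme, specific substrate, no cells, 0.5 h exposure. Duplicate single-point screen at 10 uM, then concentration–response follow-up for actives.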

The target of assay [19] is human CYP2A6, CYP2A6 (gene 1548) (UniProt P11509). Kind of assay: NVS_ADME_hCYP2A6: NovaScreen (NVS) CYP450-related Enzyme Activity (ADME) Assay for human CYP2A6 (AID 2283099; active means hit-call score of the fitted dose curve at least 0.9, where 1 is the maximum). The procedure, abridged: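 Recombinant human CYP2A6 from insect cells was incubated with chemical for 0.5 h and activity read by fluorescence. Single-concentration duplicates at 10 uM preceded concentration-response testing to 20 uM, with activity referenced to acetonitrile.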

Where “and” joins values, the source holds several entries; their conditions need not be identical. Equal entries are not always repeated. Results filed as inconclusive are left out. Calls of active or inactive are those of the source. How the source made its calls, unless noted: active means hit-call score of the fitted dose curve at least 0.9, where 1 is the maximum; inactive means score below 0.9.

Chain of E-selectin (Homo sapiens) (P16581 whole entry, looked up): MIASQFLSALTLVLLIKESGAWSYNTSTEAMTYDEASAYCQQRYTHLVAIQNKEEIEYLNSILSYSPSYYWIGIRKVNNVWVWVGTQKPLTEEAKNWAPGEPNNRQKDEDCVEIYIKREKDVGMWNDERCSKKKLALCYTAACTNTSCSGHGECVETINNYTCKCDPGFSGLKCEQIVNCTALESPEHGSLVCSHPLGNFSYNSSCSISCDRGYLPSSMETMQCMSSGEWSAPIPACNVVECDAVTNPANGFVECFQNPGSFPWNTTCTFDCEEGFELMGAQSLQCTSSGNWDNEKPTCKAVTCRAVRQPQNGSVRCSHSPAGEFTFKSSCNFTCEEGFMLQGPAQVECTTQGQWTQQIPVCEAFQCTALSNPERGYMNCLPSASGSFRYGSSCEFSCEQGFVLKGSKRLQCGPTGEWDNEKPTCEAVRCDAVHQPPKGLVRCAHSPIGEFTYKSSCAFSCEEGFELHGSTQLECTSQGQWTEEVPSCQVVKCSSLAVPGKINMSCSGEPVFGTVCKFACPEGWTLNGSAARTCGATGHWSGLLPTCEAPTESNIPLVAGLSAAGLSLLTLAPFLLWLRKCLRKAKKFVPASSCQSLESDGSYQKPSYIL
Chain of Tumor necrosis factor (Homo sapiens) (P01375 whole entry, looked up): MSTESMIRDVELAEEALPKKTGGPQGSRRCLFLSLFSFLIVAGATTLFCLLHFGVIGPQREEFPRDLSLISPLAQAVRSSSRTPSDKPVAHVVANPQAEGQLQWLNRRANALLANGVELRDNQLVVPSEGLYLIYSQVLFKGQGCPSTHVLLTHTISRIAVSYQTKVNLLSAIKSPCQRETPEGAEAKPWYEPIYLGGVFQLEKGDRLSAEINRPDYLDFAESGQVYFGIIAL
Chain of human CYP2A6, CYP2A6 (gene 1548) (P11509 whole entry, looked up): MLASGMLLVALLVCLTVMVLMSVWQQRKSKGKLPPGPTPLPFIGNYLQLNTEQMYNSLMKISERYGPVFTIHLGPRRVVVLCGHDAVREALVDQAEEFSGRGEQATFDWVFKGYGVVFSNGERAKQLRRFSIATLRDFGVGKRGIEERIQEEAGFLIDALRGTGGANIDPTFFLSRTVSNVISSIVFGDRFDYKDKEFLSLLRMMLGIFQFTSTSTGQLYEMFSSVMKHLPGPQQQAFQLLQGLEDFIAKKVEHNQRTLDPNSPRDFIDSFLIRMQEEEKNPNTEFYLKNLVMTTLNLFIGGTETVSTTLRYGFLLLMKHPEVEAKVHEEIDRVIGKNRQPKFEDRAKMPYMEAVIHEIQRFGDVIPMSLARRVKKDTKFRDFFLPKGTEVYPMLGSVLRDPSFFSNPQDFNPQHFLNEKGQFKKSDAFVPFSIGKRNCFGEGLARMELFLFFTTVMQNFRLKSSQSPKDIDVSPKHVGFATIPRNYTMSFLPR
Chain of human CYP19A1, CYP19A1 (gene 1588) (P11511 whole entry, looked up): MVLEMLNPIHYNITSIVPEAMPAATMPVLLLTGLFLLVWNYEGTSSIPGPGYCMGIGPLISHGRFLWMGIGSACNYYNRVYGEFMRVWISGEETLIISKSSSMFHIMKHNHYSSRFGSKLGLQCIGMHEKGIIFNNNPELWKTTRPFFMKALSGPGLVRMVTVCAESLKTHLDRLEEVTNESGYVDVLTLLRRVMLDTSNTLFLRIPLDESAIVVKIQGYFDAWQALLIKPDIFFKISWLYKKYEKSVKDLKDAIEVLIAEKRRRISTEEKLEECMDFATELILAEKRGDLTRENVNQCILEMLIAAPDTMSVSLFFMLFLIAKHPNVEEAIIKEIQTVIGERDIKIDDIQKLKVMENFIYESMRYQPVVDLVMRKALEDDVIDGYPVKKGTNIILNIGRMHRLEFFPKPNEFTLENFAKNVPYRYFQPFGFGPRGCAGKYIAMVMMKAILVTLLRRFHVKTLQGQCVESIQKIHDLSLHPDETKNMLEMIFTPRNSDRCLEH

For orientation: AC50 means the concentration giving half of the maximal activity seen. As for `CCCN(CCC)c1c([N+](=O)[O-])cc(C(F)(F)F)cc1[N+](=O)[O-]`, the result in [1], in [3], in assay [5], in [6], in assay [11] and in assay [13] was inactive. In addition, the outcome in assay [18] was inactive. Also, the AC50 in [2] was 36.2 µM (active); in [4], 20 µM (active); in assay [7], 29.3 µM (active); in assay [8], 15.2 µM (active); in assay [9] it was 29.5 µM (active); in [10] it was 30.2 µM (active). In addition, the AC50 in assay [12] was 15.4 µM (active); in assay [14], 15 µM (active); in assay [15] it was 24.9 µM (active); in assay [16], 24.4 µM (active); in [17], 20 µM (active).

In the case of `CN1CSC(=S)N(C)C1`, the half-maximal activity concentration (AC50) in [1] was 12.8 µM (active); in assay [2], 11.9 µM (active); in assay [3] it was 3.85 µM (active); in assay [4], 10.8 µM (active); in assay [5], 13.7 µM (active); in assay [6], 8.45 µM (active). In addition, the half-maximal activity concentration (AC50) is 18.3 µM (active) in [7]; 23.3 µM (active) in assay [8]; 20 µM (active) in assay [9]; 20 µM (active) in [10]; 15 µM (active) in [11]; 19.8 µM (active) in assay [12]. In addition, the concentration at half-maximal activity (AC50) in [13] was 31.6 µM (active); in assay [14] it was 14.4 µM (active); in [15] it was 20.2 µM (active); in assay [16], 5.99 µM (active). Moreover, the outcome in assay [17] and in assay [19] was inactive.

Regarding `Oc1cc(Cl)ccc1Oc1ccc(Cl)cc1Cl`, the half-maximal activity concentration (AC50) in assay [1] was 14.3 µM (active) and 14.6 µM (active) and 29 µM (active); in [2], 19.9 µM (active) [middle of 4 runs]; in [3] it was 6.07 µM (active) [middle of 4 runs]; in [4], 18.7 µM (active) [middle of 4 runs]; in assay [5], 28.1 µM (active) and 14.7 µM (active) and 30.3 µM (active); in [6], 31.2 µM (active) [middle of 4 runs]. The AC50 in assay [7] was 25.8 µM (active) [middle of 4 runs]; in assay [8] it was 12.4 µM (active) [middle of 4 runs]; in [9], 12.9 µM (active) [middle of 4 runs]; in assay [10] it was 13.5 µM (active) and 14.7 µM (active) and 14.4 µM (active); in [11], 12.5 µM (active) [middle of 4 runs]; in assay [12] it was 12.7 µM (active) [middle of 4 runs]. The concentration at half-maximal activity (AC50) is 15.8 µM (active) [middle of 4 runs] in assay [13]; 13.8 µM (active) [middle of 4 runs] in assay [14]; 12.8 µM (active) [middle of 4 runs] in assay [15]; 8.46 µM (active) and 8.15 µM (active) and 6.76 µM (active) in assay [16]; 15.3 µM (active) and 22.3 µM (active) and 14.9 µM (active) in [17].
